# Test results reported in the supplement of paper PMC10037445.
# “And” between values parts separate entries of the source, which are not always exact repeats. Equal values may be shown once. The full ranking holds about 2,900 compounds; the median of “NF-kB SEAP reporter activity, fold change vs agonist alone” is about 0.99, and the highest 2% start at about 2.6. This excerpt belongs to a sample that is enriched for the highest values.
# Columns and labels:
# RAW-Dual [1] = experiment: NF-kB SEAP reporter activity, fold change vs agonist alone; cytotoxicity flag (confluency mask): not cytotoxic; higher = enhanced NF-kB activity
# Outline: (§1)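 Reporter activity is given as fold change relative to agonist-alone wells. To measure it, 50 nL of library stock was pin-tooled onto RAW-Dual macrophages (50,000 cells/well, DMEM, 384-well plates), a PRR agonist followed 1 h later, and cells stayed at 37 °C, 5% CO2. Twenty hours on, supernatant was assayed for IRF (QuantiLuc luminescence) and NF-κB (QuantiBlue, 620 nm absorbance), and wells under 70% of agonist-control IncuCyte confluency in both mask sets were marked cytotoxic.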
# RAW-Dual [2] = experiment: NF-kB SEAP reporter activity, fold change vs agonist alone; higher = enhanced NF-kB activity; settings: library stock concentration (final ~1000-fold dilution): 10 mM
# Outline: as §1
# RAW-Dual [3] = experiment: NF-kB SEAP reporter activity, fold change vs agonist alone; cytotoxicity flag (confluency mask): cytotoxic (confluency <70% of control); higher = enhanced NF-kB activity
# Outline: as §1
# [4] = agonist: ODN 1826 (TLR9) 0.5 ug/mL
# [5] = agonist: Pam2CSK4 (TLR2/6) 0.1 ug/mL
# [6] = agonist: Pam3CSK4 (TLR2/1) 0.1 ug/mL
# [7] = cytotoxicity flag (confluency mask): not cytotoxic, agonist: Imiquimod (TLR7) […]
# [8] = cytotoxicity flag (confluency mask): not cytotoxic, agonist: MPLA (TLR4) […]
structure (smiles),measurement,setting,value
COc1ccccc1C(=O)Nc1cc2c(cc1N1CCNCC1C)n(C)c(=O)n2C (centres undefined) (library stock concentration (final ~1000-fold dilution): 10 mM),NF-kB SEAP reporter activity,RAW-Dual [1]; agonist: LPS (TLR4) 0.1 ug/mL,1.48
same,NF-kB SEAP reporter activity,RAW-Dual [1]; [4],0.383
same,NF-kB SEAP reporter activity,RAW-Dual [1]; [5],0.997
same,NF-kB SEAP reporter activity,RAW-Dual [1]; [6],0.973
COc1ccccc1C(=O)Nc1cc2c(cc1N1CCNCC1C)n(C)c(=O)n2C (centres undefined),NF-kB SEAP reporter activity,RAW-Dual [2]; [7],1.01
same,NF-kB SEAP reporter activity,RAW-Dual [2]; [8],1.37
CCOC(=O)C(CCc1ccccc1)NC1CSC(c2cccs2)CN(CC(=O)O)C1=O.Cl (centres undefined) (library stock concentration (final ~1000-fold dilution): 10 mM),NF-kB SEAP reporter activity,RAW-Dual [1]; agonist: LPS (TLR4) 0.1 ug/mL,0.869
same,NF-kB SEAP reporter activity,RAW-Dual [1]; [4],1.04
same,NF-kB SEAP reporter activity,RAW-Dual [1]; [5],0.946
same,NF-kB SEAP reporter activity,RAW-Dual [1]; [6],1.15
CCOC(=O)C(CCc1ccccc1)NC1CSC(c2cccs2)CN(CC(=O)O)C1=O.Cl (centres undefined),NF-kB SEAP reporter activity,RAW-Dual [2]; [7],1.01
same,NF-kB SEAP reporter activity,RAW-Dual [2]; [8],1.01
NC(=O)c1ccc(-c2nc(-c3ccc4c(c3)OCCO4)c(-c3ccccn3)[nH]2)cc1,NF-kB SEAP reporter activity,RAW-Dual [2]; [7],0.743
same,NF-kB SEAP reporter activity,RAW-Dual [2]; [8],1.45
NC(=O)c1ccc2[nH]c(-c3ccc(Oc4ccc(Cl)cc4)cc3)nc2c1 (library stock concentration (final ~1000-fold dilution): 10 mM),NF-kB SEAP reporter activity,RAW-Dual [1]; agonist: LPS (TLR4) 0.1 ug/mL,1.71
same,NF-kB SEAP reporter activity,RAW-Dual [1]; [4],1.59
same,NF-kB SEAP reporter activity,RAW-Dual [1]; [5],2.1
same,NF-kB SEAP reporter activity,RAW-Dual [1]; [6],3.55
COc1ccc(-c2nc3cc(C4=NNC(=O)CC4C)ccc3[nH]2)cc1 (centres undefined) (library stock concentration (final ~1000-fold dilution): 10 mM),NF-kB SEAP reporter activity,RAW-Dual [1]; agonist: LPS (TLR4) 0.1 ug/mL,1.3
same,NF-kB SEAP reporter activity,RAW-Dual [1]; [4],2.47
same,NF-kB SEAP reporter activity,RAW-Dual [1]; [5],1.8
same,NF-kB SEAP reporter activity,RAW-Dual [1]; [6],1.7
COc1ccc(-c2nc3cc(C4=NNC(=O)CC4C)ccc3[nH]2)cc1 (centres undefined),NF-kB SEAP reporter activity,RAW-Dual [2]; [7],1.67
same,NF-kB SEAP reporter activity,RAW-Dual [2]; [8],1.34
NC(=O)c1ccc2[nH]c(-c3ccc(Oc4ccc(Cl)cc4)cc3)nc2c1,NF-kB SEAP reporter activity,RAW-Dual [2]; [7],1.47
same,NF-kB SEAP reporter activity,RAW-Dual [2]; [8],2.09
NC(=O)c1ccc(-c2nc(-c3ccc4c(c3)OCCO4)c(-c3ccccn3)[nH]2)cc1 (library stock concentration (final ~1000-fold dilution): 10 mM),NF-kB SEAP reporter activity,RAW-Dual [1]; agonist: LPS (TLR4) 0.1 ug/mL,1.81
same,NF-kB SEAP reporter activity,RAW-Dual [1]; [4],1.29
same,NF-kB SEAP reporter activity,RAW-Dual [1]; [5],1.25
same,NF-kB SEAP reporter activity,RAW-Dual [1]; [6],0.913
Cl.Cl.Fc1cc(-c2cccc3ncc(-c4cnn(C5CCNCC5)c4)nc23)cc(F)c1CN1CCOCC1 (library stock concentration (final ~1000-fold dilution): 10 mM),NF-kB SEAP reporter activity,RAW-Dual [1]; agonist: LPS (TLR4) 0.1 ug/mL,0.349
same,NF-kB SEAP reporter activity,RAW-Dual [1]; [4],0.924
same,NF-kB SEAP reporter activity,RAW-Dual [1]; [5],0.147
same,NF-kB SEAP reporter activity,RAW-Dual [1]; [6],0.912
Cl.Cl.Fc1cc(-c2cccc3ncc(-c4cnn(C5CCNCC5)c4)nc23)cc(F)c1CN1CCOCC1,NF-kB SEAP reporter activity,RAW-Dual [2]; [7],0.92
same,NF-kB SEAP reporter activity,RAW-Dual [2]; [8],0.944
CCOC(=O)C(CCc1ccccc1)NC(C)C(=O)N1C(=O)N(C)CC1C(=O)O.Cl (centres undefined) (library stock concentration (final ~1000-fold dilution): 10 mM),NF-kB SEAP reporter activity,RAW-Dual [1]; agonist: LPS (TLR4) 0.1 ug/mL,1.2
same,NF-kB SEAP reporter activity,RAW-Dual [1]; [4],0.98
same,NF-kB SEAP reporter activity,RAW-Dual [1]; [5],0.83
same,NF-kB SEAP reporter activity,RAW-Dual [1]; [6],1.03
CCOC(=O)C(CCc1ccccc1)NC(C)C(=O)N1C(=O)N(C)CC1C(=O)O.Cl (centres undefined),NF-kB SEAP reporter activity,RAW-Dual [2]; [7],0.962
same,NF-kB SEAP reporter activity,RAW-Dual [2]; [8],0.927
CCC(C)C(=O)OC1CC(O)C=C2C=CC(C)C(CCC(O)CC(O)CC(=O)O)C21 (centres undefined) (library stock concentration (final ~1000-fold dilution): 10 mM),NF-kB SEAP reporter activity,RAW-Dual [1]; agonist: LPS (TLR4) 0.1 ug/mL,1.01 and 1.04
same,NF-kB SEAP reporter activity,RAW-Dual [1]; [4],1 and 1.02
same,NF-kB SEAP reporter activity,RAW-Dual [1]; [5],1.08 and 1.05
same,NF-kB SEAP reporter activity,RAW-Dual [1]; [6],0.841 and 1.15
CCC(C)C(=O)OC1CCC=C2C=CC(C)C(CCC3CC(O)CC(=O)O3)C21 (centres undefined),NF-kB SEAP reporter activity,RAW-Dual [2]; [7],2.3
same,NF-kB SEAP reporter activity,RAW-Dual [2]; [8],1.97
CCC(C)(C)C(=O)OC1CC(C)C=C2C=CC(C)C(CCC3CC(O)CC(=O)O3)C21 (centres undefined) (library stock concentration (final ~1000-fold dilution): 10 mM),NF-kB SEAP reporter activity,RAW-Dual [3]; agonist: LPS (TLR4) 0.1 ug/mL,2.35
same,NF-kB SEAP reporter activity,RAW-Dual [3]; [4],2.44
same,NF-kB SEAP reporter activity,RAW-Dual [3]; [5],2.12
same,NF-kB SEAP reporter activity,RAW-Dual [3]; [6],3.35
CCC(C)(C)C(=O)OC1CC(C)C=C2C=CC(C)C(CCC3CC(O)CC(=O)O3)C21 (centres undefined),NF-kB SEAP reporter activity,"RAW-Dual [2]; cytotoxicity flag (confluency mask): cytotoxic (confluency <70% of control), agonist: Imiquimod (TLR7) […]",2.53
same,NF-kB SEAP reporter activity,"RAW-Dual [2]; cytotoxicity flag (confluency mask): cytotoxic (confluency <70% of control), agonist: MPLA (TLR4) […]",1.95
CCC(C)C(=O)OC1CC(C)C=C2C=CC(C)C(CCC3CC(O)CC(=O)O3)C21 (centres undefined),NF-kB SEAP reporter activity,RAW-Dual [2]; [7],2.54
same,NF-kB SEAP reporter activity,RAW-Dual [2]; [8],1.94
CCC(C)C(=O)OC1CC(C)C=C2C=CC(C)C(CCC3CC(O)CC(=O)O3)C21 (centres undefined) (library stock concentration (final ~1000-fold dilution): 10 mM),NF-kB SEAP reporter activity,RAW-Dual [1]; agonist: LPS (TLR4) 0.1 ug/mL,3.33
same,NF-kB SEAP reporter activity,RAW-Dual [1]; [4],2.62
same,NF-kB SEAP reporter activity,RAW-Dual [1]; [5],1.93
same,NF-kB SEAP reporter activity,RAW-Dual [1]; [6],3.02
CCC(C)C(=O)OC1CCC=C2C=CC(C)C(CCC3CC(O)CC(=O)O3)C21 (centres undefined) (library stock concentration (final ~1000-fold dilution): 10 mM),NF-kB SEAP reporter activity,RAW-Dual [1]; agonist: LPS (TLR4) 0.1 ug/mL,3.69
same,NF-kB SEAP reporter activity,RAW-Dual [1]; [4],2.68
same,NF-kB SEAP reporter activity,RAW-Dual [1]; [5],1.45
same,NF-kB SEAP reporter activity,RAW-Dual [1]; [6],2.12
CC(C)(Cc1ccc2ccccc2c1)NCC(O)COc1cccc(Cl)c1C#N (centres undefined) (library stock concentration (final ~1000-fold dilution): 10 mM),NF-kB SEAP reporter activity,RAW-Dual [1]; agonist: LPS (TLR4) 0.1 ug/mL,0.273
same,NF-kB SEAP reporter activity,RAW-Dual [1]; [4],0.962
same,NF-kB SEAP reporter activity,RAW-Dual [1]; [5],0.164
same,NF-kB SEAP reporter activity,RAW-Dual [1]; [6],1.03
CC(C)(Cc1ccc2ccccc2c1)NCC(O)COc1cccc(Cl)c1C#N (centres undefined),NF-kB SEAP reporter activity,RAW-Dual [2]; [7],0.896
same,NF-kB SEAP reporter activity,RAW-Dual [2]; [8],0.972
CCCCCCCCCC(=O)NC(Cc1c[nH]c2ccccc12)C(=O)NC(CC(N)=O)C(=O)NC(CC(=O)O)C(=O)NC1C(=O)NCC(=O)NC(CCCN)C(=O)NC(CC(=O)O)C(=O)NC(C)C(=O)NC(CC(=O)O)C(=O)NCC(=O)NC(CO)C(=O)NC(C(C)CC(=O)O)C(=O)NC(CC(=O)c2ccccc2N)C(=O)OC1C (centres undefined) (library stock concentration (final ~1000-fold dilution): 10 mM),NF-kB SEAP reporter activity,RAW-Dual [1]; agonist: LPS (TLR4) 0.1 ug/mL,1.33
same,NF-kB SEAP reporter activity,RAW-Dual [1]; [4],1.01
same,NF-kB SEAP reporter activity,RAW-Dual [1]; [5],1.05
same,NF-kB SEAP reporter activity,RAW-Dual [1]; [6],1.19
